For 13 compounds, Potency and activity change, negative = cytotoxicity results are on record in PubChem BioAssay (NCATS).

The structures appear in SMILES notation. Records with an inconclusive call do not appear. Unmarked numbers belong to inactive results. Calls of active or inactive are those of the source. Calls come from the whole dose curve; as a rule, active = well fitted cell-killing curve with a large enough effect; inconclusive = small, poorly fitted or top-dose-only effect, or effect the other way; inactive = flat fitted curve, though single readings scatter.

Test in all cases: Primary qHTS to identify gynecologic anti-cancer compounds using libraries of approved drugs and bioactive compounds (AID 1345084); note: nearly all actives have a fitted effect of over 55% in size
For one experiment, the system named is C33A. To be noted: Gynecologic cancer cell panel viability, ATPlite luminescence, 48 h; series mostly up to 57.5 µM. Put shortly:
(§1)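 Measured: luminescence after ATPlite addition (15 min, RT). Exposure: 48 h, 37 C, 5% CO2.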

Another experiment relates to CASKI. As to conditions: Gynecologic cancer cell panel viability, ATPlite luminescence, 48 h; series mostly up to 57.5 µM. Put shortly: as §1
In a further experiment the test system is Es-2. To be noted: Gynecologic cancer cell panel viability, ATPlite luminescence, 48 h; series mostly up to 57.5 µM. The procedure, abridged:
as §1

The test system of another experiment is HeLa. To be noted: Gynecologic cancer cell panel viability, ATPlite luminescence, 48 h; series mostly up to 57.5 µM. Put shortly:
as §1

The next experiment deals with Hek293T. As to conditions: Gynecologic cancer cell panel viability, ATPlite luminescence, 48 h, control line for the selectivity index; series mostly up to 57.5 µM. The procedure, abridged:
as §1

For a further experiment, the system named is JEG-3. As to conditions: Gynecologic cancer cell panel viability, ATPlite luminescence, 48 h; series mostly up to 57.5 µM. Put shortly: as §1
Another experiment has as its system OV90. To be noted: Gynecologic cancer cell panel viability, ATPlite luminescence, 48 h; series mostly up to 57.5 µM. Put shortly:
as §1
% is set by controls: 0 for no effect and ±100 for the full control effect; potency is the fitted concentration of half-maximal effect.

Take `CCN1C[C@]2(OC(=O)c3ccccc3NC(C)=O)CC[C@H](OC)[C@@]34[C@@H]2C[C@@H]([C@@H]13)[C@@]1(O)C[C@H](OC)[C@H]2C[C@@H]4[C@]1(O)[C@H]2OC`: the Potency entry with C33A, in the experiment with CASKI, with Es-2, in the experiment with HeLa, with Hek293T and in the experiment with JEG-3 was “inactive” each time. The Potency result in the experiment with OV90 is “inactive”.
In the case of `CCN1C[C@]2(COC)[C@H](O)C[C@H](OC)[C@]34[C@@H]5C[C@]6(O)[C@H](OC(=O)c7ccccc7)[C@@H]5[C@@](O)([C@H]([C@H](OC)[C@H]23)[C@@H]14)[C@@H](O)[C@@H]6OC`, the Potency entry in the experiment on C33A, in the experiment with CASKI, in the experiment with Es-2, in the experiment on HeLa, in the experiment on Hek293T and in the experiment with JEG-3 was “inactive” in each case. In addition, the Potency entry with OV90 is “inactive”.
On to `COC1CC(OC2CCC3(C)C(CCC4C3CCC3(C)C(C5=CC(=O)OC5)C(OC(C)=O)CC43O)C2)OC(C)C1OC1OC(CO)C(O)C(O)C1O` (centres undefined), for which the results for the Potency in the experiment with C33A, with HeLa and with Hek293T were 3160 nM (active), 2820 nM (active) and 3160 nM (active), respectively.
For the compound `CO[C@@H]1[C@H](O)[C@@H](O[C@@H]2C[C@H]3CC[C@@H]4C(CC[C@]5(C)[C@@H](C6=CC(=O)OC6)CC[C@]45O)[C@@]3(C)[C@H](O)C2)O[C@H](C)[C@@H]1O[C@@H]1O[C@H](CO)[C@@H](O)[C@H](O)[C@H]1O` (some centres undefined), the Potency with C33A was 199 nM (active); with CASKI, 1260 nM (active); in the experiment on Es-2, 398 nM (active); in the experiment with HeLa, 562 nM (active); in the experiment on Hek293T, 398 nM (active); with OV90, 2240 nM (active).
As to `C[C@@](O)(COc1ccc(C#N)cc1)C(=O)Nc1ccc(C#N)c(C(F)(F)F)c1`, the Potency result in the experiment on C33A, in the experiment on CASKI, in the experiment with Es-2, with HeLa, in the experiment with Hek293T and in the experiment with JEG-3 was “inactive” throughout. In the experiment on OV90, the Potency entry is “inactive”.
Consider `COC1C(O)C(OC2CCC3(C=O)C(CCC4C3CCC3(C)C(C5=CC(=O)OC5)CCC43O)C2)OC(C)C1OC1OC(CO)C(O)C(O)C1O` (centres undefined), for which the Potency with C33A was 501 nM (active); in the experiment on Es-2, 891 nM (active); with HeLa, 1260 nM (active); with Hek293T, 1000 nM (active); in the experiment with JEG-3, 2240 nM (active); in the experiment on OV90, 3550 nM (active).
For the compound `C[C@]12CC[C@@H](O)C[C@H]1CC[C@@H]1[C@@H]2CC[C@]2(C)C(=O)CC[C@@H]12`, the Potency result with C33A, in the experiment on CASKI, with Es-2, in the experiment on HeLa, in the experiment on Hek293T and in the experiment with JEG-3 was “inactive” throughout. In addition, the Potency result with OV90 was “inactive”.
As for `O=C(N1CCOCC1)N1CCN(c2ccc(Cl)cc2)CC1`, the Potency result with C33A, with CASKI, with Es-2, with HeLa, in the experiment with Hek293T and with JEG-3 was “inactive” in each case. In addition, the Potency result in the experiment with OV90 is “inactive”.
Turning to `COC(=O)[C@@]12C(=O)C(C)C(=O)[C@]1(C)C(C)=C[C@H]1[C@]3(C=O)CC[C@H](OC(C)=O)C(C)(C)[C@H]3CC[C@@]12C` (some centres undefined), the Potency result in the experiment on C33A, with CASKI, in the experiment with Es-2, in the experiment with HeLa, in the experiment with Hek293T and in the experiment on JEG-3 was “inactive” each time. The Potency result with OV90 was “inactive”.
Consider `CCN1CC2(COC)C3[C@@H](OC)C4C1C3(C1C[C@]3(O)[C@H](OC(=O)c5ccccc5)C1[C@]4(OC(C)=O)[C@@H](O)[C@@H]3OC)[C@H](OC)C[C@H]2O` (some centres undefined), for which the Potency result in the experiment with C33A, in the experiment with CASKI, with Es-2, in the experiment with HeLa, in the experiment with Hek293T and in the experiment with JEG-3 was “inactive” in each case. For the same compound, the Potency result in the experiment on OV90 was “inactive”.
`CC(N)Cc1c[nH]c2ccccc12` (centres undefined): the Potency result in the experiment with C33A, in the experiment with CASKI, in the experiment on Es-2, in the experiment with HeLa, with Hek293T and in the experiment on JEG-3 was “inactive” throughout. The Potency result with OV90 was “inactive”.
For the compound `C=CC(C)(O)CC/C=C(\C)C(=O)O[C@H]1[C@H](O)[C@@H](CO)O[C@@H](OC(=O)[C@]23CCC(C)(C)CC2C2=CCC4[C@@]5(C)CC[C@H](O[C@@H]6O[C@H](CO[C@@H]7OC[C@H](O)[C@H](O)[C@H]7O[C@@H]7OC[C@@H](O)[C@H](O)[C@H]7O)[C@@H](O)[C@H](O)[C@H]6O)C(C)(C)C5CC[C@@]4(C)[C@]2(C)CC3)[C@@H]1OC1OC(C)C(O[C@@H]2OC[C@@H](O)[C@H](O[C@@H]3OC[C@@H](O)[C@H](O)[C@H]3O)[C@H]2O)C(O)C1O` (some centres undefined), the activity change, negative = cytotoxicity in the experiment with C33A was 2.58% [at 6.55 µM]; in the experiment with CASKI, -11.5% [at 6.55 µM]; with Es-2, 0.692% [at 6.55 µM]; with HeLa, 7.46% [at 6.55 µM]; with Hek293T, 2.18% [at 6.55 µM]; in the experiment with JEG-3 it was -17.2% [at 6.55 µM]. For the same compound, in the experiment on OV90, the activity change, negative = cytotoxicity was -3.63% [at 6.55 µM].
Regarding `CN1C(=O)N(c2ccc(C#N)c(C(F)(F)F)c2)C(=O)[C@]1(CO)c1ccccc1`, the Potency entry with C33A, with CASKI, in the experiment on HeLa, in the experiment with Hek293T, with JEG-3 and with OV90 was “inactive” each time.
